Assay outcomes (PubChem)
In the library only some 3.5% were active in any assay of this set; here they are far more common.
MITF inh = human MITF inhibition, primary screen; AlphaScreen MITF homodimerization, bead proximity signal; inhibition, % at 2.6 µM; AID 1259374; 650,000 tested, 0.91% active; in the data active = inhibition above about 50%;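 also: 0% = vehicle wells with protein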
GPR151 activ = activators of human GPR151 | PathHunter beta-arrestin GPR151 cells, luminescence | Q8TDV0 | 650,000 tested, 1% active | activation, % at 11.2 µM; in the data active = activation above about 4.9%;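 also: 0% = median of compound wells and 100% = cells with positive control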
TEAD-YAP inh = TEAD-YAP interaction inhibition. HEK-TIYL cells, TEAD-Gal4/YAP UAS-luciferase luminescence. inhibition, % at 9.12 µM. AID 1259422. 640,000 tested, 1.4% active; in the data active = inhibition above about 32%;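 also: 0% = median of test compound wells and 100% = reference inhibitor wells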
FBW7 act = human FBW7 E3 ligase activation, primary screen | normalized activity (activation), % at 26.1 µM | Q969H0 | AID 1259310 | AlphaScreen FBW7–phospho-cyclin E peptide binding, activator screen | 650,000 tested, 0.13% active; in the data active = normalized activity above about 1.9%;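 also: purified mutant Fbw7 with reduced substrate affinity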
Target sequence (Q969H0 whole entry, looked up): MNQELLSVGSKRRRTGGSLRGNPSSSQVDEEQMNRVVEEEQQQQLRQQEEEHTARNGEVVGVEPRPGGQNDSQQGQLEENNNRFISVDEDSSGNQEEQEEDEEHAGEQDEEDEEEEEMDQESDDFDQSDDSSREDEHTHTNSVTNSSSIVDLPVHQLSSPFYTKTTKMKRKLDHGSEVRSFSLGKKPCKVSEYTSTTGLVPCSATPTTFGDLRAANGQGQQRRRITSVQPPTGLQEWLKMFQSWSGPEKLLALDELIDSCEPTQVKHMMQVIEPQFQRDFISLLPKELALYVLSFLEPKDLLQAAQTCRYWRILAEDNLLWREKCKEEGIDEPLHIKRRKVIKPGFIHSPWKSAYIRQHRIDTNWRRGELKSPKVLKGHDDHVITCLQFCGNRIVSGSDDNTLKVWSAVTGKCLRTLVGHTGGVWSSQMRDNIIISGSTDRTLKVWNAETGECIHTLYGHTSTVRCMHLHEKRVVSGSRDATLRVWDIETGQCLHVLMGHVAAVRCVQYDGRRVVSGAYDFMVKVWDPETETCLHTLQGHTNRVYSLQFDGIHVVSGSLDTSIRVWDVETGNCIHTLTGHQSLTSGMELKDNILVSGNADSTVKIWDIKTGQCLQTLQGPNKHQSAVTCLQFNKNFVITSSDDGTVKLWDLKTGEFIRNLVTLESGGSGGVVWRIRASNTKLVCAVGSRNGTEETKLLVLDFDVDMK
An asterisk follows results filed as active.

Screening CCCCC(=O)Nc1sc2c(c1C(N)=O)CCN(C(=O)OCC)C2 returned MITF inh 7, GPR151 activ -1, TEAD-YAP inh 50* and FBW7 act 0.
Screening COc1ccccc1N1CCN(c2ncc(C(=O)N3CCN(C)CC3)c3ccccc23)CC1 returned MITF inh 8, GPR151 activ 1, TEAD-YAP inh 35* and FBW7 act 0.
For Cc1ccc(CNc2ccnc3c(-c4ccco4)cnn23)c(C)c1 the results were MITF inh -14, GPR151 activ 2, TEAD-YAP inh 6 and FBW7 act 0.
Screening COc1cc(/C=C2/C=C(c3ccc(C)cc3)OC2=O)ccc1O returned MITF inh 8, GPR151 activ -1, TEAD-YAP inh 65* and FBW7 act 0.
For COc1cccc(NS(=O)(=O)c2cc(C(=O)N3CCN(Cc4ccccc4)CC3)ccc2NCCc2ccc(OC)c(OC)c2)c1 the results were MITF inh 3, GPR151 activ 0, TEAD-YAP inh 52* and FBW7 act 0.
`Cc1ccc(S(=O)(=O)N/N=C/c2cc([N+](=O)[O-])ccc2O)cc1[N+](=O)[O-]` gave MITF inh 8, GPR151 activ 1, TEAD-YAP inh 0 and FBW7 act 0.
For Cn1c(SCc2nc(-c3cccs3)no2)nnc1-c1ccccc1 the results were MITF inh 16, GPR151 activ 0, TEAD-YAP inh 10 and FBW7 act 1.
CCNc1cc(C)nc(Nc2ccc(NC(=O)c3cc(OC)c(OC)c(OC)c3)cc2)n1 was read as MITF inh 12, GPR151 activ -1, TEAD-YAP inh 77* and FBW7 act 0.
Screening Cc1cn2cc(CNC(=O)c3ccc(CN(C)Cc4ccsc4)[nH]c3=O)nc2s1 returned MITF inh -1, GPR151 activ 0, TEAD-YAP inh -1 and FBW7 act 0.
For COc1ccccc1NS(=O)(=O)c1ccc2oc(=O)ccc2c1 the results were MITF inh 5, GPR151 activ 0, TEAD-YAP inh 10 and FBW7 act 0.
For O=C(Nc1ccc(F)c(Cl)c1)c1ccc(Cl)c([N+](=O)[O-])c1 the results were MITF inh 3, GPR151 activ 1, TEAD-YAP inh 2 and FBW7 act 0.
COC(=O)c1ccc(C(=O)OC)c(NS(=O)(=O)c2cc(Cl)ccc2Cl)c1 was read as MITF inh -14, GPR151 activ 1, TEAD-YAP inh 1 and FBW7 act 0.
Cc1ccccc1C(=O)Oc1ccc(N2C(=O)C3C4C=CC(C5CC45)C3C2=O)cc1 (stereo not given) was read as MITF inh 13, GPR151 activ 0, TEAD-YAP inh 11 and FBW7 act 0.
`CC(C)C(=O)Nc1nc2ccc(F)cc2s1` gave MITF inh -1, GPR151 activ 0, TEAD-YAP inh -42 and FBW7 act 0.
COC(=O)CN1C(c2ccc(F)cc2)Nc2ccc(Br)cc2C1c1ccccc1 (stereo not given) was read as MITF inh -6, GPR151 activ -2, TEAD-YAP inh -3 and FBW7 act 0.
`O=C1c2ccccc2C(=O)C12OC(c1ccc(Br)cc1)C1(C(=O)c3ccccc3C1=O)C2c1ccc(F)cc1` (stereo not given) gave MITF inh 63*, GPR151 activ 0, TEAD-YAP inh -5 and FBW7 act 0.
O=C1N[C@@H](COCc2ccccc2)C(=O)N2C[C@@H](NCc3ccccc3Cl)C[C@@H]12 was read as MITF inh 10, GPR151 activ -1, TEAD-YAP inh 15 and FBW7 act 0.
`Cc1ccc(C(=O)NNC(=O)/C=C/c2ccccc2)cc1[N+](=O)[O-]` gave MITF inh -4, GPR151 activ -1, TEAD-YAP inh -3 and FBW7 act 0.
For Cc1cc(OCC(=O)Nc2ccc3c(c2)oc2ccccc23)cc(C)c1Cl the results were MITF inh -2, GPR151 activ 1, TEAD-YAP inh 1 and FBW7 act 0.
For CSc1ccccc1NC(=O)/C=C/c1ccc([N+](=O)[O-])o1 the results were MITF inh 2, GPR151 activ -1, TEAD-YAP inh 56* and FBW7 act 0.
`COc1cccc(C2C(C#N)=C(N)Oc3n[nH]c(-c4ccc5ccccc5c4)c32)c1` (stereo not given) gave MITF inh -3, GPR151 activ 1, TEAD-YAP inh -2 and FBW7 act -1.
O=C(/C=C/c1cccs1)c1ccc(N2CCOCC2)cc1 was read as MITF inh 22, GPR151 activ -5, TEAD-YAP inh 58* and FBW7 act 0.
`O=C(O)C1CCCCC1C(=O)Nc1ccc(Oc2cccc3ccccc23)cc1` (stereo not given) gave MITF inh 6, GPR151 activ 0, TEAD-YAP inh 71* and FBW7 act 0.
For COc1cc(NC(=O)Cn2cnc3sc(C)c(S(=O)(=O)N4CCOCC4)c3c2=O)cc(OC)c1OC the results were MITF inh -6, GPR151 activ 1, TEAD-YAP inh -11 and FBW7 act 0.
`c1ccc(N2CCN(c3nc(NC4CC4)c4ncn(-c5ccsc5)c4n3)CC2)nc1` gave MITF inh 0, GPR151 activ 1, TEAD-YAP inh 49* and FBW7 act 0.
Cc1ccc(-c2cnc(NC3CC3)nc2)cc1 was read as MITF inh 11, GPR151 activ -6, TEAD-YAP inh 54* and FBW7 act 1.
Screening CCCOc1ccc(C2C(=O)N(C3CCC(C)CC3)CC(=O)N2C2CCCCC2)cc1OC (stereo not given) returned MITF inh 2, GPR151 activ 0, TEAD-YAP inh -2 and FBW7 act 0.
Screening Cc1cccc2cc3c(nc12)OC(C)C(=O)N(Cc1cccnc1)C3 (stereo not given) returned MITF inh -2, GPR151 activ 0, TEAD-YAP inh 1 and FBW7 act 0.
`O=C1/C(=C/c2ccc3c(c2)OCO3)COc2ccccc21` gave MITF inh 14, GPR151 activ 2, TEAD-YAP inh -13 and FBW7 act 0.
`CCCCCCOC(=O)C1=C(C)NC(=O)NC1c1ccccc1Cl` (stereo not given) gave MITF inh -7, GPR151 activ 0, TEAD-YAP inh 5 and FBW7 act 0.
For CC1(C)CC(=NNC(=O)c2n[nH]c3c2CCCC3)CC(C)(C)N1 the results were MITF inh 11, GPR151 activ -1, TEAD-YAP inh 39* and FBW7 act 0.
For Cc1cc(S(=O)(=O)O)ccc1N1N=C(C(=O)O)CC1=O the results were MITF inh 71*, GPR151 activ 0, TEAD-YAP inh 2 and FBW7 act -2.
`c1ccc(-c2ccccc2OCCCCN2CCNCC2)cc1` gave MITF inh 49, GPR151 activ -2, TEAD-YAP inh -3 and FBW7 act -1.
`Cc1cc2nnc(SCC(=O)NCc3ccco3)n2c2ccccc12` gave MITF inh -5, GPR151 activ -3, TEAD-YAP inh 48* and FBW7 act 0.
Screening Cc1nc2ccccn2c1C(=O)NCc1cccc(Cl)c1 returned MITF inh 10, GPR151 activ 4, TEAD-YAP inh -4 and FBW7 act 0.
Screening Cc1ccc(C2=CC(c3ccc(C)cc3)n3ncnc3N2)cc1 (stereo not given) returned MITF inh -6, GPR151 activ -1, TEAD-YAP inh -45 and FBW7 act 0.
